Structures can show the parent of a compound that is named as a salt.
Tested on: Saccharomyces cerevisiae BY4741 SeMeCo community
Assay: z-score of subpopulation abundance vs DMSO median, subpopulation auxotrophic for HLM; higher = larger share of this subpopulation than in DMSO controls
Settings: 10 µM; 24 h; SM minimal medium; subpopulation (auxotrophy): HLM
Description: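 Fluorescent four-plasmid SeMeCo (self-establishing metabolically cooperating S. cerevisiae BY4741 community; plasmids pH-mRuby2, pL-mWasabi, pU-eCFP, pM-TagRFP657) was grown 24 h in minimal SM medium with each Selleck FDA-approved drug at 10 µM in 384-well plates. Cells were fixed and imaged by high-content confocal microscopy. For each auxotrophic subpopulation (and the prototroph), a z-score gives the deviation from the DMSO vehicle-control population median.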

Row | SMILES | z-score of subpopulation abundance
1 | Nc1nc(N)nc(-c2cc(Cl)ccc2Cl)n1 [Irsogladine] | -0.41
2 | CN(Cc1cnc2nc(N)nc(N)c2n1)c1ccc(C(=O)N[C@@H](CCC(=O)O)C(=O)O)cc1 [Methotrexate] | 8.99
3 | CN(C)CC(c1ccc(O)cc1)C1(O)CCCCC1 (stereo not given) [Desvenlafaxine] | -0.85
4 | CCOc1cc(N)c(Cl)cc1C(=O)NCC1CN(Cc2ccc(F)cc2)CCO1 (stereo not given) [Mosapride Citrate] | 0.62
5 | COc1ccc(CC2c3cc(OC)c(OC)cc3CC[N+]2(C)CCC(=O)OCCCCCOC(=O)CC[N+]2(C)CCc3cc(OC)c(OC)cc3C2Cc2ccc(OC)c(OC)c2)cc1OC (stereo not given) [Atracurium Besylate] | 0.51
6 | CCCc1nn(C)c2c(=O)[nH]c(-c3cc(S(=O)(=O)N4CCN(C)CC4)ccc3OCC)nc12 [Sildenafil] | -1.11
7 | CC(C)[N+]1(C)[C@@H]2CC[C@H]1C[C@@H](OC(=O)C(CO)c1ccccc1)C2 (stereo not given in full) [Ipratropium Bromide] | -0.71
8 | CN[C@@H]1[C@@H](O)[C@@H](O[C@@H]2[C@@H](O)[C@H](O[C@H]3O[C@H](CN)[C@@H](O)[C@H](O)[C@H]3O)[C@@H](N)C[C@H]2NC(=O)[C@@H](O)CN)OC[C@]1(C)O [Isepamicin Sulphate] | -0.7
9 | Oc1c(I)cc(I)c2cccnc12 [Diiodohydroxyquinoline] | 2.46
10 | CN[C@@H]1[C@@H](O[C@H]2O[C@H](CO)[C@@H](N)[C@H](O)[C@H]2O)OC2C[C@@H](N)[C@@H](O[C@H]3[C@H](O)[C@@H](O)[C@H](N)C[C@@H]3N)OC2[C@@H]1O (stereo not given in full) [Apramycin Sulfate] | 0.1
11 | c1ccc(-c2ccc(C(c3ccccc3)n3ccnc3)cc2)cc1 (stereo not given) [Bifonazole] | 2.32
12 | O=C1c2cccc3c2[C@H](CCC3)CN1[C@@H]1CN2CCC1CC2 [Palonosetron] | -0.49
13 | Nc1ccc(S(=O)(=O)Nc2nccs2)cc1 [Sulfathiazole] | -0.42
14 | COc1cc(NS(=O)(=O)c2ccc(N)cc2)ncn1 [Sulfamonomethoxine] | -0.64
15 | C#C[C@]1(O)CC[C@H]2[C@@H]3CCc4cc(OC)ccc4[C@H]3CC[C@@]21C [Mestranol] | -0.48
16 | CCc1cc(C(N)=S)ccn1 [Ethionamide] | -0.28
17 | CCn1cc(C(=O)O)c(=O)c2ccc(C)nc21 [Nalidixic acid] | -0.21
18 | CCOC(=O)OC(C)OC1=C(C(=O)Nc2ccccn2)N(C)S(=O)(=O)c2ccccc21 (stereo not given) [Ampiroxicam] | -0.4
19 | CN(C)c1ccc(O)c2c1C[C@H]1C[C@H]3[C@H](N(C)C)C(=O)C(C(N)=O)=C(O)[C@@]3(O)C(=O)C1=C2O [Minocycline HCl] | 0.31
20 | Cn1c(=O)c2[nH]cnc2n(C)c1=O [Aminophylline] | -0.27

Row | SMILES | z-score of subpopulation abundance
21 | OC[C@H]1O[C@H](OCC2O[C@@H](O)[C@H](O)[C@@H](O)[C@@H]2O)[C@H](O)[C@@H](O)[C@H]1O (stereo not given in full) [Melibiose] | 1.11
22 | COc1ccccc1OCC(O)CN1CCN(CC(=O)Nc2c(C)cccc2C)CC1 (stereo not given) [Ranolazine] | 0.19
23 | Nc1ccc(S(N)(=O)=O)cc1 [Sulfanilamide] | -0.21
24 | CO[C@H]1O[C@@H]2O[C@@]3(C)CC[C@H]4[C@H](C)CC[C@@H]([C@H]1C)[C@@]24OO3 [Artemether] | -0.27
25 | C[C@]12CC[C@@H]3c4ccc(OC(=O)c5ccccc5)cc4CC[C@H]3[C@@H]1CC[C@@H]2O [Estradiol Benzoate] | -0.6
26 | O=C(CCCN1CCC(O)(c2ccc(Cl)cc2)CC1)c1ccc(F)cc1 [Haloperidol] | -0.12
27 | O=C(O)c1cccnc1Nc1cccc(C(F)(F)F)c1 [Niflumic acid] | 0.59
28 | CN1CC2c3ccccc3Oc3ccc(Cl)cc3C2C1 (stereo not given) [Asenapine maleate] | -0.53
29 | CC(=O)OCC1=C(C(=O)O)N2C(=O)C(NC(=O)CSC(=NC(C)C)NC(C)C)C2SC1 (stereo not given) [Cefathiamidine] | -1.16
30 | CC(=O)C1C(=O)C=C(C)OC1=O (stereo not given) [Sodium dehydroacetate] | 0.13
31 | CCOC(=O)C1=C(C)NC(C)=C(C(=O)OC)C1c1cccc([N+](=O)[O-])c1 (stereo not given) [Nitrendipine] | -0.87
32 | Fc1ccc([C@@H]2CCNC[C@H]2COc2ccc3c(c2)OCO3)cc1 [Paroxetine mesylate] | 0.34
33 | C#C[C@]1(O)CC[C@H]2[C@@H]3CCC4=CC(=O)CC[C@@H]4[C@H]3C(=C)C[C@@]21CC [Etonogestrel] | -0.55
34 | CCCN1C[C@H](C)[C@@H](O)[C@](C)(O)[C@@H](CC)OC(=O)[C@H](C)[C@@H](O[C@H]2C[C@@](C)(OC)[C@@H](O)[C@H](C)O2)[C@H](C)[C@@H](O[C@@H]2O[C@H](C)C[C@H](N(C)C)[C@H]2O)[C@](C)(O)C[C@H]1C [Gamithromycin] | -0.18
35 | O=C(Nc1c(Cl)cncc1Cl)c1ccc(OC(F)F)c(OCC2CC2)c1 [Roflumilast] | -0.77
36 | CC[C@@H]1/C=C(\C)C[C@H](C)C[C@H](OC)[C@H]2O[C@@](O)(C(=O)C(=O)N3CCCC[C@H]3C(=O)O[C@H](/C(C)=C/[C@@H]3CC[C@H](Cl)[C@H](OC)C3)[C@H](C)[C@@H](O)CC1=O)[C@H](C)C[C@@H]2OC [Pimecrolimus] | 2.14
37 | CCn1cc(C(=O)O)c(=O)c2cnc(N3CCNCC3)nc21 [Pipemidic acid] | -0.37
38 | Nc1ccc(S(=O)(=O)Nc2ncccn2)cc1 [Sulfadiazine] | 0
39 | COc1ccc(Cl)cc1C(=O)NCCc1ccc(S(=O)(=O)NC(=O)NC2CCCCC2)cc1 [Glyburide (Glibenclamide)] | -0.04
40 | NC12CC3CC(CC(C3)C1)C2 [Amantadine] | -0.36

Source: the supplement of paper PMC8975748
